For eleven compounds, potency estimated from few doses results are on record in PMC11062922 (Nature Chemical Biology, 2023).

Parameters in all cases: species or system human, MV4-11 + K-562 + COLO205 + SK-N-BE2 + OVCAR-8
In one assay the test system is FRK. As to conditions: read-out: apparent Kd; compound concentrations: 100 nM and 1000 nM (sheet 'Samples'), CATDS: 0.28944129909261102; n = 1.
A further assay relates to HCK. To be noted: read-out: apparent Kd; compound concentrations: 100 nM and 1000 nM (sheet 'Samples'), CATDS: 0.241643180155243; n = 1.
Another assay relates to LCK. As to conditions: read-out: apparent Kd; compound concentrations: 100 nM and 1000 nM (sheet 'Samples'), CATDS: 0.30139088079166299; n = 1.
The subject of a further assay is MAP2K5. To be noted: read-out: apparent Kd; compound concentrations: 100 nM and 1000 nM (sheet 'Samples'), CATDS: 0.19651058590933199; n = 1.
The next assay deals with FLT3. To be noted: read-out: apparent Kd, n = 1.
For the next assay, the system named is FLT4. As to conditions: read-out: apparent Kd; compound concentrations: 100 nM and 1000 nM (sheet 'Samples'), CATDS: 1; n = 1.
Another assay concerns GAK. To be noted: read-out: apparent Kd; compound concentrations: 100 nM and 1000 nM (sheet 'Samples'), CATDS: 0.42692129692206698; n = 1.
The subject of another assay is NLK. To be noted: read-out: apparent Kd; compound concentrations: 100 nM and 1000 nM (sheet 'Samples'), CATDS: 0.239785961160628; n = 1.
Another assay deals with RIPK2. To be noted: read-out: apparent Kd; compound concentrations: 100 nM and 1000 nM (sheet 'Samples'), CATDS: 0.40204852474639502; n = 1.
The next assay relates to GRK6. To be noted: read-out: apparent Kd, compound concentrations: 100 nM and 1000 nM (sheet 'Samples'), n = 1.
The test system of a further assay is HSP90B1. To be noted: read-out: apparent Kd; compound concentrations: 100 nM and 1000 nM (sheet 'Samples'), CATDS: 0.138909392239214; n = 1.
The next assay deals with MAP2K1. As to conditions: read-out: apparent Kd; compound concentrations: 100 nM and 1000 nM (sheet 'Samples'), CATDS: 0.11714915098763; n = 1.
For the next assay, the system named is MAPK10. To be noted: read-out: apparent Kd; compound concentrations: 100 nM and 1000 nM (sheet 'Samples'), CATDS: 0.46372584389591998; n = 1.
For the next assay, the system named is MAPK8. As to conditions: read-out: apparent Kd; compound concentrations: 100 nM and 1000 nM (sheet 'Samples'), CATDS: 0.17853758786403801; n = 1.
In the next assay the test system is MAPK9. To be noted: read-out: apparent Kd; compound concentrations: 100 nM and 1000 nM (sheet 'Samples'), CATDS: 0.26244745216645099; n = 1.
Another assay deals with FN3K. To be noted: read-out: apparent Kd; compound concentrations: 100 nM and 1000 nM (sheet 'Samples'), CATDS: 0.30544658046652101; n = 1.
The test system of a further assay is ROCK1. To be noted: read-out: apparent Kd; compound concentrations: 100 nM and 1000 nM (sheet 'Samples'), CATDS: 0.35168740775253199; n = 1.
A further assay deals with ROCK2. As to conditions: read-out: apparent Kd; compound concentrations: 100 nM and 1000 nM (sheet 'Samples'), CATDS: 0.34690050634706199; n = 1.
The test system of another assay is JAK2. To be noted: read-out: apparent Kd; compound concentrations: 100 nM and 1000 nM (sheet 'Samples'), CATDS: 0.29115403437322901; n = 1.
The test system of a further assay is PDGFRB. As to conditions: read-out: apparent Kd; compound concentrations: 100 nM and 1000 nM (sheet 'Samples'), CATDS: 0.22396051882089299; n = 1.
The test system of another assay is GSK3A. As to conditions: read-out: apparent Kd; compound concentrations:100 nM and 1000 nM (sheet 'Samples'); n = 1.
For the next assay, the system named is GARS. As to conditions: read-out: apparent Kd; compound concentrations: 100 nM and 1000 nM (sheet 'Samples'), CATDS: 0.112943260502492; n = 1.
A further assay deals with MAP3K6. As to conditions: read-out: apparent Kd; compound concentrations: 100 nM and 1000 nM (sheet 'Samples'), CATDS: 0.103040219928506; n = 1.
The subject of a further assay is MTOR. As to conditions: read-out: apparent Kd; compound concentrations: 100 nM and 1000 nM (sheet 'Samples'), CATDS: 0.20477857042049299; n = 1.
Another assay has as its system PIK3C2A. To be noted: read-out: apparent Kd; compound concentrations: 100 nM and 1000 nM (sheet 'Samples'), CATDS: 0.109461657335159; n = 1.
The next assay relates to PIK3CA. As to conditions: read-out: apparent Kd; compound concentrations: 100 nM and 1000 nM (sheet 'Samples'), CATDS: 0.41958784794042803; n = 1.
The next assay concerns PRKDC. To be noted: read-out: apparent Kd; compound concentrations: 100 nM and 1000 nM (sheet 'Samples'), CATDS: 0.14221616768717599; n = 1.
In the next assay the test system is RAB14. As to conditions: read-out: apparent Kd; compound concentrations: 100 nM and 1000 nM (sheet 'Samples'), CATDS: 0.14270902117051201; n = 1.
The next assay deals with MYLK3. As to conditions: read-out: apparent Kd; compound concentrations: 100 nM and 1000 nM (sheet 'Samples'), CATDS: 0.46220060091739101; n = 1.

Where two headings read alike, the source gives them in different places.

As for `COc1cc2nccc(Nc3ccc(NC(=O)c4ccc(C)cc4)c(O)c3)c2cc1OC.Cl` [GW440132A], the potency estimated from few doses was 691 nM with FRK, 986 nM in the assay with HCK, 643 nM in the assay on LCK and 1640 nM in the assay with MAP2K5.
Regarding `CCS(=O)(=O)c1ccc(OC)c(Nc2ncc(-c3cccc(OC)c3)o2)c1` [GW580509X], the potency estimated from few doses in the assay with FLT3 (compound concentrations:100 nM and 1000 nM (sheet 'Samples')) was 1130 nM.
For `COc1ccc(-c2nn3ncccc3c2-c2ccnc(Nc3ccc(Cl)c(C(F)(F)F)c3)n2)cc1` [GW829115X], the potency estimated from few doses in the assay on FLT4 was 635 nM.
For `COc1cc(Nc2ccnc3ccc(C(F)(F)F)cc23)cc(OC)c1OC` [GW577382X], the potency estimated from few doses with GAK is 305 nM; with NLK, 1230 nM; with RIPK2, 340 nM.
On to `CCC(=O)c1c(-c2ccccc2)c2cc(Cl)ccc2c(=O)n1Cc1cc(S(C)(=O)=O)n(CC(N)=O)n1` [TPKI-105], for which the potency estimated from few doses with GRK6 (CATDS: 0.114980307902388) is 2180 nM; in the assay on HSP90B1, 1090 nM; in the assay on MAP2K1, 2010 nM; with MAPK10, 90.1 nM; in the assay with MAPK8, 543 nM; in the assay on MAPK9, 235 nM.
In the case of `NS(=O)(=O)c1cccc(N/C=C2\C(=O)Nc3ccc(S(=O)(=O)Cc4c(Cl)cccc4Cl)cc32)c1` [GSK398099A], the potency estimated from few doses in the assay with FN3K was 2240 nM; in the assay with ROCK1, 1680 nM; in the assay on ROCK2 it was 1720 nM.
As to `COc1ccccc1Nc1ncc(-c2ccccc2)o1.Cl` [GW577921A], the potency estimated from few doses with FLT3 (compound concentrations: 100 nM and 1000 nM (sheet 'Samples'), CATDS: 0.90882717599339502) was 14.3 nM; in the assay on JAK2 it was 370 nM; in the assay with PDGFRB, 1080 nM.
For the compound `COc1ccc(C2=C(Nc3cccc(C(=O)O)c3)C(=O)NC2=O)cc1` [SB-390765], the potency estimated from few doses in the assay on GSK3A is 82.8 nM.
As for `c1ccc(-c2cnc3nccnn23)cc1` [AH20685XX], in the assay on GRK6 (CATDS: 1), the potency estimated from few doses is 2060 nM.
Consider `Nc1ncnc2c1ncn2-c1cccc2ccccc12` [SKF-97184], for which the potency estimated from few doses was 1670 nM with GARS; 2270 nM in the assay on MAP3K6; 419 nM in the assay on MTOR; 1840 nM in the assay with PIK3C2A; 132 nM with PIK3CA; 896 nM in the assay with PRKDC. In addition, the potency estimated from few doses with RAB14 is 889 nM.
With `O=C1Nc2ccccc2/C1=C/Nc1ccc2[nH]c(=O)[nH]c2c1` [GW284408X], the potency estimated from few doses with FLT3 (compound concentrations: 100 nM and 1000 nM (sheet 'Samples'), CATDS: 0.54453262493036503) was 348 nM; in the assay on MYLK3 it was 485 nM.
